Sampled rows, rich in hits. Any-hit rate of the full collection: about 6.5%.
FMDV inh = antivirals against foot and mouth disease virus; FMDV antiviral cell-based qHTS; Potency, µM (highest dose often 57.9 µM), for inactives: at the highest dose activity change, negative = inhibition, most hits filed as inhibitors; 410,000 compounds, 1.2% hits; calls by dose curve; tested in HEK293T cells; also: read-out not given here; potency is read from the fitted curve at half-maximal effect; nearly all actives have a fitted effect of over 45% in size
HCMV inh = inhibitors of human cytomegalovirus. HFF cells, HCMV-luciferase reporter, 72 h; stronger effect = lower value. activity change, negative = inhibition, % at 57.5 µM. 410,000 compounds, 4.5% hits; in the data active = activity change below about -60%; inconclusive = no clear call, values can overlap the other calls; inactive = above about -39%
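Compounds were evaluated in HFFs infected with an HCMV luciferase reporter virus (MOI 1 PFU/cell). Luciferase in lysates collected 72 h post infection served as the replication measure.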
Marburg entry inh = inhibitors of Marburg virus binding or cell entry. Marburg virus pseudotyped entry inhibition, cell reporter. Potency, µM (top dose mostly 37.8 µM), without a hit: at the highest dose activity change, negative = inhibition, hits mostly inhibitors. 300,000 compounds, 1.8% hits. AID 540276; calls by dose curve; tested in HEK293 cells; also: potency is read from the fitted curve at half-maximal effect
LASV entry inh = Lassa virus entry inhibition; Lassa virus pseudotype entry inhibition, cell reporter; Potency, µM (series often up to 37.9 µM), inactives show at the highest dose activity change, negative = inhibition, usual class: inhibitors; 300,000 compounds, 1.2% hits; AID 540256; calls by dose curve; tested in HEK293 cells; also: potency is read from the fitted curve at half-maximal effect; nearly all actives have a fitted effect of over 50% in size
Vaccinia mCherry = inhibitors of vaccinia virus infection (mCherry reporter signal); Potency, µM (top dose mostly 36.5 µM), for inactives: top-dose activity change, negative = inhibition, actives largely listed as inhibitors; 310,000 compounds, 0.63% hits; Vaccinia virus mCherry reporter infection, fluorescence; AID 720579; calls by dose curve; tested in A549 cells; also: potency is read from the fitted curve at half-maximal effect; nearly all actives have a fitted effect of over 35% in size
VACV Venus inh = inhibitors of vaccinia virus (Venus reporter); 330,000 compounds, 0.46% hits; Vaccinia virus Venus reporter expression, fluorescence; Potency, µM (doses to about 36.5 µM), for inactives: top-dose activity change, negative = inhibition, actives largely listed as inhibitors; AID 720580; calls by dose curve; tested in A549 cells; also: potency is read from the fitted curve at half-maximal effect; nearly all actives have a fitted effect of over 30% in size
The depositor's hits bear a star; [ ] = another dose, or the depositor's remark. % is scaled to controls: 0 for no effect and ±100 for the full control effect.

Screening O=c1c(CCc2ccccc2)nc2cnc(N3CCNCC3)nc2n1Cc1ccc(F)cc1 returned FMDV inh -8%.
CCOc1ccc(S(=O)(=O)Nc2cccc(-c3ccc(N4CCCC4)nn3)c2)cc1 was read as FMDV inh 37%, HCMV inh 29, LASV entry inh -4%[46.1 µM], Vaccinia mCherry -4% and VACV Venus inh -23%.
Cc1ccc(NS(=O)(=O)c2ccc(Cl)s2)nc1 was read as FMDV inh 48%, HCMV inh 8, Marburg entry inh 0%[46.1 µM], LASV entry inh inconclusive, Vaccinia mCherry -14% and VACV Venus inh -3%.
Screening CO[C@H]1[C@H](NC(=O)c2ccsc2)c2ccccc2C12CCN(Cc1cc(Cl)ccc1O)CC2 returned FMDV inh -11%, Vaccinia mCherry -28% and VACV Venus inh -18%.
`O=C1C=CC2(C=C1)O[C@H](Cc1ccccc1)[C@@H](Cc1ccccc1)O2` gave FMDV inh 4µM*, HCMV inh -99*, Marburg entry inh 2.8µM*, LASV entry inh 7.1µM*, Vaccinia mCherry 10µM* and VACV Venus inh 22µM*.
COc1ccc(S(=O)(=O)N2CCN(c3ccccc3)CC2)cc1-c1noc(C)n1 was read as FMDV inh 5%, HCMV inh inconclusive, Marburg entry inh -11%[46.1 µM], LASV entry inh inconclusive, Vaccinia mCherry -12% and VACV Venus inh -7%.
For COC(=O)[C@H]1[C@H](CO)[C@H]2Cn3c(ccc(Br)c3=O)[C@H]2N1C(C)=O the results were HCMV inh 20.
For O=C(c1ccncc1)c1ccc(N2CCN(C3CC(=O)N(Cc4ccccc4)C3=O)CC2)cc1 (stereo unspecified) the results were FMDV inh 16µM*, HCMV inh -63*, Marburg entry inh inconclusive, LASV entry inh inconclusive and VACV Venus inh inconclusive.
Cc1csc(NC(=O)c2ccco2)n1 was read as FMDV inh 21%, HCMV inh -84*, Marburg entry inh inconclusive, LASV entry inh -12%, Vaccinia mCherry -8% and VACV Venus inh -3%.
`CC(C)C(C)NC(=O)COc1ccc(Sc2ccc(OCC(=O)NC(C)C(C)C)cc2)cc1` (stereo unspecified) gave FMDV inh inconclusive, HCMV inh -88*, Marburg entry inh inconclusive, LASV entry inh inconclusive, Vaccinia mCherry -26% and VACV Venus inh -11%.
For O=C(CC1C(=O)N(Cc2ccccc2)C(=S)N1CCN1CCOCC1)Nc1ccc(F)cc1 (stereo unspecified) the results were FMDV inh 15%, HCMV inh -69*, Marburg entry inh 6%[46.1 µM], LASV entry inh 1%, Vaccinia mCherry -18% and VACV Venus inh -6%.
CCOC(=O)N1C(=O)C[C@H](C(=O)N2CCOCC2)[C@H]1c1ccc(OC)cc1 was read as HCMV inh -14.
Screening CCCCC(=O)/C=C/n1c2c(oc1=S)CCCC2 returned Marburg entry inh 18µM*.
Screening O=C(c1ccc(S(=O)(=O)N2CCCCCC2)cc1)N1CCN(Cc2ccccc2)CC1 returned FMDV inh inconclusive and HCMV inh -14.
CCOc1ccc(OCCC(=O)OCC(=O)NCCc2ccc(S(N)(=O)=O)cc2)cc1 was read as FMDV inh -12% and HCMV inh -73*.
`Cc1ccc(OCc2ccc(-c3ccccc3)cc2)c([N+](=O)[O-])n1` gave FMDV inh 0%, HCMV inh -83*, Marburg entry inh -1%[46.1 µM], LASV entry inh -21%, Vaccinia mCherry -19% and VACV Venus inh -14%.
`CCC(O)(CC)C(=O)NN(C(=O)CCl)c1ccccc1` gave FMDV inh inconclusive, HCMV inh -94*, Marburg entry inh inconclusive, LASV entry inh -27%, Vaccinia mCherry -9% and VACV Venus inh -17%.
For CC(=O)NC(Cc1ccc(O)cc1)C(=O)O (stereo unspecified) the results were HCMV inh 12.
`c1ccc(-c2ncc3c(ccc4ccccc43)n2)cc1` gave FMDV inh -60%, HCMV inh inconclusive, Marburg entry inh inconclusive, LASV entry inh 3.5µM*, Vaccinia mCherry -25% and VACV Venus inh -10%.
